Values joined by “and” are separate entries in the source; they are usually repeats but may differ in a detail not shown here. Equal values may be shown once. This is part of a sample that, as a whole, favours compounds with a hit. Of some 83,000 tested, about 20% had one in any assay.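 Single-dose data. Exposure time 48 hours. Values below 10 considered active.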 Active and inactive are the calls of the source.
Assays:
Assay in all cases: NCI-60 one-dose screen, 48 h (100 = growth as untreated, 0 = no growth, -100 = all killed)
Conditions in all cases: 10 µM unless noted
NCI-H23 lung = test system: NCI-H23 lung
NCI-H226 lung = test system: NCI-H226 lung
NCI-H322M lung = test system: NCI-H322M lung
HOP-62 NSCLC = test system: HOP-62 NSCLC
NCI-H460 lung = test system: NCI-H460 lung
HOP-92 NSCLC = test system: HOP-92 NSCLC
NCI-H522 lung = test system: NCI-H522 lung
A549/ATCC NSCLC = test system: A549/ATCC NSCLC
786-0 renal = test system: 786-0 renal
COLO 205 colon = test system: COLO 205 colon

Measured: growth

COc1cc(NS(=O)(=O)C(C)C)cc(-c2cc(-c3ccc(N4CCNCC4)cc3)cnc2N)c1
inactive: NCI-H23 lung 84.1% | NCI-H226 lung 61.1% | NCI-H322M lung 91% | HOP-62 NSCLC 103% | NCI-H460 lung 97.1% | HOP-92 NSCLC 61.8% | NCI-H522 lung 52.8% | A549/ATCC NSCLC 76.9% | 786-0 renal 45.1% | COLO 205 colon 84.4%

CNC(=O)c1cc(Oc2ccc3nc(NC(=O)Nc4ccc(C(F)(F)F)cc4)sc3c2)ccn1
active: A549/ATCC NSCLC 1.79%
inactive: NCI-H23 lung 63.4% | NCI-H226 lung 85.6% | NCI-H322M lung 80.5% | HOP-62 NSCLC 67.4% | NCI-H460 lung 33.4% | HOP-92 NSCLC 74.4% | NCI-H522 lung 42.4% | 786-0 renal 35.4% | COLO 205 colon 58.7%

Nc1c(C(=O)Nc2ccncc2)sc2nc3c(cc12)CCCCCCCC3
active: NCI-H23 lung -63.2% | NCI-H322M lung -54.4% | HOP-62 NSCLC -74.2% | NCI-H460 lung -66.7% | HOP-92 NSCLC -76.2% | NCI-H522 lung -84.9% | A549/ATCC NSCLC -62.7% | 786-0 renal -93.9% | COLO 205 colon -83.2%
inactive: NCI-H226 lung 17.6%

Cc1ccc(-c2nc3nc(-c4ccccc4)nc(N4CCN(S(=O)(=O)c5ccccc5)CC4)c3o2)cc1
inactive: NCI-H23 lung 88.3% | NCI-H226 lung 76.5% | NCI-H322M lung 101% | HOP-62 NSCLC 72.3% | NCI-H460 lung 73.3% | HOP-92 NSCLC 95.1% | NCI-H522 lung 72.9% | A549/ATCC NSCLC 91.5% | 786-0 renal 61% | COLO 205 colon 125%

COc1ccc(C(=O)N/N=C/c2ccc(O)cc2O)cc1Nc1ccnc(C(F)(F)F)c1
inactive: NCI-H23 lung 32.1% | NCI-H226 lung 45% | NCI-H322M lung 30.9% | HOP-62 NSCLC 11.8% | NCI-H460 lung 24.7% | HOP-92 NSCLC 51.8% | NCI-H522 lung 36.2% | A549/ATCC NSCLC 53.3% | COLO 205 colon 37.1%
active: 786-0 renal 3.75%

NNCCc1ccccc1
inactive: NCI-H23 lung 103% and 88.8% | NCI-H226 lung 93.3% and 75.7% | NCI-H322M lung 95.2% | HOP-62 NSCLC 104% and 103% | NCI-H460 lung 115% and 105% | HOP-92 NSCLC 83.1% and 102% | NCI-H522 lung 92.1% and 94.1% | A549/ATCC NSCLC 108% and 90.5% | 786-0 renal 95.2% and 106% | COLO 205 colon 96.5% and 103%

O=C(NNc1ccccc1)c1ncc[nH]1
inactive: NCI-H23 lung 96.2% | NCI-H226 lung 62.6% | NCI-H322M lung 82.8% | HOP-62 NSCLC 73% | NCI-H460 lung 100% | HOP-92 NSCLC 95.1% | NCI-H522 lung 50.8% | A549/ATCC NSCLC 64.4% | 786-0 renal 75.2% | COLO 205 colon 79.7%

O=C(/C=C/c1cccs1)Nc1ncc(Cc2ccc(Cl)c(Cl)c2)s1
inactive: NCI-H23 lung 91.4% | NCI-H226 lung 86% | NCI-H322M lung 76.5% | HOP-62 NSCLC 61.5% | NCI-H460 lung 48% | HOP-92 NSCLC 78.1% | NCI-H522 lung 38.9% | A549/ATCC NSCLC 59.4% | 786-0 renal 75.2% | COLO 205 colon 51.4%

N#Cc1c(N)nnn1Cc1cc(=O)oc2ccc(O)cc12
inactive: NCI-H23 lung 106% | NCI-H226 lung 95.7% | NCI-H322M lung 110% | HOP-62 NSCLC 106% | NCI-H460 lung 107% | HOP-92 NSCLC 95.7% | NCI-H522 lung 89.6% | A549/ATCC NSCLC 98.7% | 786-0 renal 106% | COLO 205 colon 118%

CCN(CC)CC#CCOC(=O)[C@]1(C)CCC[C@]2(C)c3ccc(C(C)C)cc3CC[C@@H]12
inactive: NCI-H23 lung 70.8% | NCI-H226 lung 82.5% | NCI-H322M lung 93.7% | HOP-62 NSCLC 96.2% | NCI-H460 lung 97.9% | HOP-92 NSCLC 76.7% | NCI-H522 lung 80.6% | A549/ATCC NSCLC 87.5% | 786-0 renal 81.2% | COLO 205 colon 80.2%

COc1ccc(C/C(C)=C(/c2ccc(OCCN3CCCCCC3)cc2)c2ccc(OC(=O)c3ccccc3)cc2)cc1
inactive: NCI-H23 lung 109% | NCI-H226 lung 110% | NCI-H322M lung 102% | HOP-62 NSCLC 91.3% | NCI-H460 lung 110% | HOP-92 NSCLC 105% | NCI-H522 lung 75.6% | A549/ATCC NSCLC 97.5% | 786-0 renal 96.8% | COLO 205 colon 113%

CN(C)CCCn1c2c(c3ccc(N4CCNCC4)cc3c1=O)C(=O)c1ccccc1-2
active: NCI-H23 lung -59.5% | HOP-62 NSCLC -34.7% | NCI-H460 lung -47.9% | NCI-H522 lung 5.51% | A549/ATCC NSCLC -61.7% | 786-0 renal -95.3% | COLO 205 colon 4.57%
inactive: NCI-H226 lung 14.2% | NCI-H322M lung 13% | HOP-92 NSCLC 18.4%

COc1ccc(Nc2nn3c(SCC(=O)c4ccc(C)cc4)nnc3s2)cc1
inactive: NCI-H23 lung 91.1% | NCI-H226 lung 84.8% | NCI-H322M lung 86.2% | HOP-62 NSCLC 90.8% | NCI-H460 lung 97.9% | HOP-92 NSCLC 83.4% | NCI-H522 lung 80.6% | A549/ATCC NSCLC 96.6% | 786-0 renal 93.5% | COLO 205 colon 91.8%

CCCNNC(=O)/C=C/c1ccc(CNCCc2c(C)[nH]c3ccccc23)cc1
active: HOP-62 NSCLC 3.81% [2.5 µM] | HOP-92 NSCLC -5.2% [2.5 µM] | COLO 205 colon -55.7% [2.5 µM]
inactive: NCI-H23 lung 38.6% [2.5 µM] | NCI-H226 lung 33.6% [2.5 µM] | NCI-H322M lung 15.9% [2.5 µM] | NCI-H460 lung 23.8% [2.5 µM] | NCI-H522 lung 19.7% [2.5 µM] | A549/ATCC NSCLC 14% [2.5 µM] | 786-0 renal 22.8% [2.5 µM]

CCNC(=S)n1nc(SC)c(C(=O)OCC)c1N
inactive: NCI-H23 lung 93.3% | NCI-H226 lung 91.9% | NCI-H322M lung 91.8% | HOP-62 NSCLC 86.7% | NCI-H460 lung 106% | HOP-92 NSCLC 110% | NCI-H522 lung 89.9% | A549/ATCC NSCLC 107% | 786-0 renal 98.6% | COLO 205 colon 107%

O=C1CCCCN1CCCCC#Cc1cccc(C#Cc2cccnc2)c1
inactive: NCI-H23 lung 88.5% | NCI-H226 lung 78.1% | NCI-H322M lung 180% | HOP-62 NSCLC 114% and 98.7% | NCI-H460 lung 73% | HOP-92 NSCLC 31.9% | NCI-H522 lung 75.7% | A549/ATCC NSCLC 81% | 786-0 renal 116% and 89.9% | COLO 205 colon 83.5%

COc1ccc(-c2cc(-c3cccnc3)nc3sc4c(Cl)nnnc4c23)cc1OC
inactive: NCI-H23 lung 91.3% | NCI-H226 lung 84.4% | NCI-H322M lung 95.3% | HOP-62 NSCLC 98.4% | NCI-H460 lung 102% | HOP-92 NSCLC 106% | NCI-H522 lung 47.4% | A549/ATCC NSCLC 93.6% | 786-0 renal 109% | COLO 205 colon 42%

Cc1ccc(/C=C/c2c(C(=O)/C=C/c3ccccc3)c(C)nc3ccccc23)cc1
inactive: NCI-H23 lung 27.5% | NCI-H226 lung 43.6% | NCI-H322M lung 46.8% | HOP-92 NSCLC 89.4% | NCI-H522 lung 11.1% | A549/ATCC NSCLC 30.8% | 786-0 renal 25.8% | COLO 205 colon 12.7%
active: HOP-62 NSCLC -18% | NCI-H460 lung -9.62%

COc1cc(C(=O)c2ccccc2C(=O)O)c(OC)c2c1CCCC2
inactive: NCI-H23 lung 98.2% and 94.4% | NCI-H226 lung 108% | NCI-H322M lung 108% and 101% | HOP-62 NSCLC 106% | NCI-H460 lung 103% and 107% | HOP-92 NSCLC 95.8% | NCI-H522 lung 106% and 145% | A549/ATCC NSCLC 97.5% and 101% | 786-0 renal 94.2% and 97.6% | COLO 205 colon 114% and 108%

O=C1/C(=C/c2ccc(-c3cccc(C(F)(F)F)c3)o2)SC(=S)N1CCc1ccc(O)cc1
inactive: NCI-H23 lung 85% | NCI-H226 lung 101% | NCI-H322M lung 90.3% | HOP-62 NSCLC 88.9% | NCI-H460 lung 72.4% | HOP-92 NSCLC 63.5% | A549/ATCC NSCLC 75% | 786-0 renal 17.9%
active: NCI-H522 lung 4% | COLO 205 colon -3.13%

Nc1n[nH]c2cccc(C#Cc3cccc(C(=O)Nc4ccc(CN5CCOCC5)c(C(F)(F)F)c4)c3)c12
inactive: NCI-H23 lung 33.6% | NCI-H226 lung 36.5% | NCI-H322M lung 72.2% | HOP-62 NSCLC 52.1% | NCI-H460 lung 44.5% | HOP-92 NSCLC 35.5% | NCI-H522 lung 41.9% | A549/ATCC NSCLC 43.4% | COLO 205 colon 13.1%
active: 786-0 renal 8.57%

O=C(/C=C/c1ccc([N+](=O)[O-])cc1)c1ccccc1
inactive: NCI-H23 lung 93.2% | NCI-H226 lung 85% | NCI-H322M lung 102% | HOP-62 NSCLC 83% | NCI-H460 lung 105% | HOP-92 NSCLC 75.9% | NCI-H522 lung 70.4% | A549/ATCC NSCLC 83.3% | 786-0 renal 89.1% | COLO 205 colon 87.2%

CCNC(=O)Nc1ncccc1OCc1ccc(F)cc1
inactive: NCI-H23 lung 87.1% | NCI-H226 lung 106% | NCI-H322M lung 105% | HOP-62 NSCLC 95.3% | NCI-H460 lung 105% | HOP-92 NSCLC 108% | NCI-H522 lung 86.2% | A549/ATCC NSCLC 99% | 786-0 renal 92.8% | COLO 205 colon 115%

CN1CCN(CCCN2c3ccccc3Sc3ccc(Cl)cc32)CC1
inactive: NCI-H23 lung 82.3% and 86.4% | NCI-H226 lung 95.7% and 95.1% | NCI-H322M lung 93.1% | HOP-62 NSCLC 90.4% | NCI-H460 lung 93.4% and 96.9% | HOP-92 NSCLC 48.1% and 29.4% | NCI-H522 lung 81.5% and 92.9% | A549/ATCC NSCLC 73.9% and 80.4% | 786-0 renal 62.8% and 72% | COLO 205 colon 26.8%

From PubChem BioAssay (NCI)
